Source: the supplement of paper PMC12067926

System: Bacillus 1 (Bacillus foraminis)
Assay: relative growth (AUC of 72 h growth curve relative to DMSO control, dAUC) (ratio); higher = more growth (less inhibition), active = hit call of the paper
Conditions: 20 µM;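 active = growth AUC significantly below the DMSO wells by Dunnett test; inactive = the rest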
Method: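 Environmental bacterial isolates (Iceland stream sediment and Silwood Park soil) and whole stream-sediment communities were grown in LB from a 1:100 dilution with each pesticide at 20 µM (1% DMSO). A600 was read hourly for 72 h and the area under a spline-fitted growth curve (AUC) was computed. dAUC is the mean AUC of 3 biological replicates divided by the mean AUC of the DMSO controls. Significance was tested by Dunnett's test against the DMSO control.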

Structure (SMILES) | relative growth
CC1=NNC(=O)N(/N=C/c2cccnc2)C1 | 1.16 (inactive)
O=C(O)CNCP(=O)(O)O | 1.04 (inactive)
CCC(C)c1ccccc1OC(=O)NC (stereo not given) | 1.07 (inactive)
COCc1cnc(C2=NC(C)(C(C)C)C(=O)N2)c(C(=O)O)c1 (stereo not given) | 0.985 (inactive)
CCOP(=S)(OCC)Oc1nc(Cl)c(Cl)cc1Cl | 1.07 (inactive)
CS(=O)(=O)c1ccc(C(=O)C2C(=O)CCCC2=O)c([N+](=O)[O-])c1 | 0.961 (inactive)
O=C1C=C(N(Cc2ccc(Cl)nc2)CC(F)F)CO1 | 0.945 (inactive)
OC(Cn1cncn1)(c1ccc(F)cc1)c1ccccc1F (stereo not given) | 1.07 (inactive)
COP(=O)(OC)OC=C(Cl)Cl | 0.941 (inactive)
CC(C)(C)c1ccc(CSc2cnn(C(C)(C)C)c(=O)c2Cl)cc1 | 1.03 (inactive)
CN/C(=N/CC1CCOC1)N[N+](=O)[O-] (stereo not given) | 1.11 (inactive)
CC(C)(C)C(O)(CCc1ccc(Cl)cc1)Cn1cncn1 (stereo not given) | 0.924 (inactive)
Cc1cc(C(C#N)c2ccc(Cl)cc2)c(Cl)cc1NC(=O)c1cc(I)cc(I)c1O (stereo not given) | 0.695 (inactive)
CC(C)OC(=O)C(C(=O)OC(C)C)=C1SCCS1 | 1.05 (inactive)
N#CC(CCc1ccc(Cl)cc1)(Cn1cncn1)c1ccccc1 (stereo not given) | 0.836 (inactive)
N#CCNC(=O)c1cnccc1C(F)(F)F | 1.03 (inactive)
CCOCn1c(-c2ccc(Cl)cc2)c(C#N)c(Br)c1C(F)(F)F | 1.1 (inactive)
N#Cc1c(Cl)c(Cl)c(Cl)c(C#N)c1Cl | 0.955 (inactive)
CCNc1nc(Cl)nc(NC(C)C)n1 | 0.997 (inactive)
CCOC(=O)CC(SP(=S)(OC)OC)C(=O)OCC (stereo not given) | 1.05 (inactive)

Structure (SMILES) | relative growth
CCCCC(C#N)(Cn1cncn1)c1ccc(Cl)cc1 (stereo not given) | 0.889 (inactive)
CC(C)(C)[C@@H](O)[C@H](Oc1ccc(Cl)cc1)n1cncn1 | 1.03 (inactive)
CC(C)N1C(=O)c2ccccc2NS1(=O)=O | 1.01 (inactive)
Cc1cc(C(F)(C(F)(F)F)C(F)(F)F)ccc1NC(=O)c1cccc(I)c1C(=O)NC(C)(C)CS(C)(=O)=O | 1.16 (inactive)
CC(C)N(C(=O)COc1nnc(C(F)(F)F)s1)c1ccc(F)cc1 | 0.999 (inactive)
O=C(O)COc1ccc(Cl)cc1Cl | 1.09 (inactive)
CCc1nn(C)c(C(=O)NCc2ccc(Oc3ccc(C)cc3)cc2)c1Cl | 1.05 (inactive)
COP(=S)(OC)Oc1ccc(SC)c(C)c1 | 0.995 (inactive)
CC[C@H](C)C1O[C@]2(C=C[C@@H]1C)C[C@@H]1C[C@@H](C/C=C(\C)[C@@H](O[C@H]3C[C@H](OC)[C@@H](O[C@H]4C[C@H](OC)[C@H](NC)[C@H](C)O4)[C@H](C)O3)[C@@H](C)/C=C/C=C3\CO[C@@H]4[C@H](O)C(C)=C[C@@H](C(=O)O1)[C@]34O)O2 (stereo not given in full) | 0.928 (inactive)
CC1(C)C(C=C(Cl)Cl)C1C(=O)OCc1cccc(Oc2ccccc2)c1 (stereo not given) | 1.06 (inactive)
C/C(=N\C#N)N(C)Cc1ccc(Cl)nc1 | 0.921 (inactive)
CCC(C)(C)C(=O)OC1=C(c2ccc(Cl)cc2Cl)C(=O)OC12CCCCC2 | 0.975 (inactive)
CCOP(=S)(OCC)Oc1cc(C)nc(C(C)C)n1 | 0.963 (inactive)
CNC(=O)Oc1cccc(/N=C/N(C)C)c1 | 0.983 (inactive)
COP(=S)(OC)SCN1C(=O)c2ccccc2C1=O | 1.04 (inactive)
Nc1c(Cl)c(F)nc(OCC(=O)O)c1Cl | 1.02 (inactive)
CO/C=C(/C(=O)OC)c1ccccc1Oc1cc(Oc2ccccc2C#N)ncn1 | 1.03 (inactive)
CCCCOC(=O)[C@H](C)Oc1ccc(Oc2ccc(C#N)cc2F)cc1 | 1.07 (inactive)
C#CCN1C(=O)COc2cc(F)c(N3C(=O)C4=C(CCCC4)C3=O)cc21 | 1.14 (inactive)
CON(C)C(=O)Nc1ccc(Cl)c(Cl)c1 | 1.04 (inactive)
